Measured values reported in PubChem BioAssay AID686978 (National Center for Advancing Translational Sciences (NCATS), 2013).
The campaign covered roughly 420,000 compounds. About 64,000 (15%) were called active. Not shown: some 27% with an inconclusive outcome. Calls follow the shape of the dose curve; as a rule, active = well fitted inhibition curve with a large enough effect; inconclusive = small, poorly fitted or top-dose-only effect; inactive = flat fitted curve, though single readings scatter. Not all results are given here. A call without a number means that no potency is given here.

Experiment: qHTS for Inhibitors of human tyrosyl-DNA phosphodiesterase 1 (TDP1): qHTS in cells in absence of CPT; also: nearly all actives have a fitted effect of over 55% in size
Conditions: DT40 Tdp1-/- hTDP1 cells, no CPT, ATP luminescence, 48 h; activity change, negative = growth inhibition: at 46.2 µM (top of the series)
How it was run: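 A cellular qHTS used chicken DT40 cells lacking endogenous Tdp1 but carrying stably transfected human TDP1. Compounds were applied without camptothecin, and cell growth kinetics were judged by ATP-dependent luminescence after ≥48 hr.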
Potency is read from the fitted curve at half-maximal effect.

Row | SMILES | Potency
1 | Cc1c(-c2ccccc2)cn2c1-c1ccc(C)n1CC2 | 16.4 µM (active)
2 | CCCn1c(=O)c2[nH]c(C3CCCC3)nc2n(CCC)c1=O | inactive
3 | CSc1nc2nc(-c3cccc(C(F)(F)F)c3)ccn2n1 | inactive
4 | Cc1ccc2oc(=O)c3cnn(CC(=O)NCc4ccccc4Cl)c3c2c1 | inactive
5 | N#C/C=C/N1CCN(Cc2ccc3c(c2)OCO3)CC1 | inactive
6 | CNc1ccc([N+](=O)[O-])cc1C(=O)O | inactive
7 | O=C(NCc1cccnc1)c1cn(-c2ccccc2)nc1-c1cccs1 | inactive
8 | CN(C)S(=O)(=O)c1ccc(C(=O)NCCN=C2NS(=O)(=O)c3ccccc32)cc1 | inactive
9 | CCCNC(=O)CN(Cc1ccccc1F)S(=O)(=O)c1ccc(C)cc1 | inactive
10 | Cn1c(=NC(=O)C2CC2)sc2cc(F)cc(F)c21 | inactive
11 | Cc1nn(-c2cc(Cl)ccc2N)c(=O)c2ccccc12 | inactive
12 | COc1ccc(NC(=O)C(Br)C(C)C)cc1 (stereo not given) | inactive
13 | CCC1C(=O)NCCN1C(=O)c1ccc2nc(Cc3ccc(OC)cc3)oc2c1 (stereo not given) | inactive
14 | O=C(CCN1C(=O)c2ccccc2C1=O)NCCN1CCOCC1 | inactive
15 | NS(=O)(=O)c1cccnc1Nc1cccc(Cl)c1 | inactive
16 | COc1ccc2c(c1)CCC/C2=N\OC(=O)c1ccccc1F | inactive
17 | Cc1ccc(C)c(NC(=O)c2cc(-c3cc(C)cc(C)c3O)n[nH]2)c1 | 13 µM (active)
18 | CC(=O)c1ccc(NC(=O)Nc2ccc([N+](=O)[O-])cc2C)cc1 | 16.4 µM (active)
19 | CCOc1ccc(N(CC(=O)OC)S(=O)(=O)c2c(C)noc2C)cc1 | inactive
20 | CCCCCCN1CCN(C2CN(Cc3cn(CCCCCC)nn3)S(=O)(=O)C2)CC1 (stereo not given) | 20.6 µM (active)
21 | C(=N/Nc1cc(N2CCOCC2)nc(N2CCOCC2)n1)/c1ccccc1 | 20.6 µM (active)
22 | CCCCc1nccn1CCn1ccnc1CCCC | inactive
23 | CCCCNC(=O)c1nc(C2CCN(S(=O)(=O)c3ccc(F)c(F)c3)CC2)oc1-c1cccc(C(F)(F)F)c1 | inactive
24 | Cc1cc(NC(=O)/C=C/C(=O)N(c2ccccc2C)C(C(=O)NC2CCCC2)c2ccc(F)cc2)no1 (stereo not given) | 23.1 µM (active)
25 | Cc1ccc(CNC(=O)C(=O)c2cn(CC(=O)N3CCOCC3)c3ccccc23)cc1 | inactive
26 | C#CCOCCOCCOCCNc1nc(N2CCN(C(=O)[C@H](CCCCN)n3cc([C@@H](N)C(C)CC)nn3)CC2)nc(N2CCN(C(=O)[C@H](Cc3ccc(O)cc3)n3cc([C@@H](N)C(C)CC)nn3)CC2)n1 (stereo not given in full) | inactive
27 | O=C1c2ccccc2C(=O)N1c1cccc2ccccc12 | inactive

Row | SMILES | Potency
28 | CCN(CC)c1ccc(NC(=O)Cn2nc3c(cc2=O)CCCC3)c(C)c1 | inactive
29 | Cc1ccc(-n2c(CNc3ccc(F)cc3)nnc2SCC(=O)N2CCOCC2)cc1 | inactive
30 | CC(C)Cn1c(=O)c2ccccc2n2c(CCC(=O)NCc3ccccn3)nnc12 | inactive
31 | CCOc1ccccc1NC(=O)CN1CCN(S(=O)(=O)c2ccc(Br)cc2)CC1 | inactive
32 | CCn1cc(C(=O)N2CC(C)CC(C)C2)c(=O)c2cc(S(=O)(=O)N3CCCC3)ccc21 (stereo not given) | inactive
33 | CC(C)CC(CO)N1CCN(C(=O)c2ccc(Cl)cc2Cl)CCC1=O (stereo not given) | inactive
34 | N#Cc1cccc(NC(=O)CCC2CCCC2)c1 | inactive
35 | COc1ccc(N2CC(C(=O)NCCS(=O)(=O)N3CCN(c4ccccc4)CC3)CC2=O)cc1 (stereo not given) | inactive
36 | CCOC(=O)/C=C/CN(C(=O)OC(C)(C)C)S(=O)(=O)N1CC=CC1 | inactive
37 | Cc1ccc(CN2C(=O)SC(Nc3ccccc3)C2=O)cc1 (stereo not given) | inactive
38 | CCO/C([O-])=N/c1c[n+](N2CCOCC2)no1 | inactive
39 | N#Cc1cccc(OC(=O)c2ccc3c(=O)n4c(nc3c2)CCC4)c1 | inactive
40 | Nc1nonc1-n1nnc(C(=O)N/N=C/c2cc(Br)ccc2O)c1CSC1=NCCS1 | 6.51 µM (active)
41 | COc1ccccc1CCNC(=O)CN1C(=O)NC2(CCCC2)C1=O | inactive
42 | COc1ccc(F)cc1C(=O)COC(=O)c1n[nH]c(=O)c2ccccc12 | inactive
43 | CCNC(=O)CSc1nc(-c2ccccc2)cs1 | inactive
44 | CCS(=O)(=O)c1ccc(O)c(NC(=O)COc2ccc(Cl)cc2)c1 | inactive
45 | Oc1[nH]c2ccccc2c1N=Nc1c(F)c(F)c(F)c(F)c1F | 13 µM (active)
46 | CN(NC(=O)C1CC(=O)N(c2ccccc2)C1)C1=NS(=O)(=O)c2ccccc21 (stereo not given) | inactive
47 | CSc1ccccc1NC(=O)c1ccc2c(c1)CCN2S(C)(=O)=O | inactive
48 | O=C(NN1C(=O)C2CCCCC2C1=O)c1ccco1 (stereo not given) | inactive
49 | O=c1c2ccccc2nc2n1C(CSc1ccc(Cl)cc1)CN2 (stereo not given) | inactive
50 | CCOc1ccc(C2c3[nH]c4ccccc4c3CCN2Cc2cn(CC)nc2C)cc1 (stereo not given) | inactive
51 | Cc1ccc(-c2csc(NC(=O)Cn3[nH]c(=O)c4ccccc4c3=O)n2)cc1 | 16.4 µM (active)
52 | O=C(CSc1ccccc1)Nc1cc(Cl)ccc1Oc1ccccc1 | inactive
53 | CC(=O)Nc1ccc(NC(=O)CN2CCCC(C)C2)c(Cl)c1 (stereo not given) | inactive
54 | O=C1NC(c2ccccc2)=NC1(Nc1ccccn1)C(F)(F)F (stereo not given) | inactive

Row | SMILES | Potency
55 | COc1ccc(S(=O)(=O)N2CCCCC2)cc1C(=O)NC1CCS(=O)(=O)C1 (stereo not given) | inactive
56 | CCCn1c(N)c(C(=O)CSc2nnc3n2CCCCC3)c(=O)[nH]c1=O | inactive
57 | N/C(=N\OC(=O)c1ccc([N+](=O)[O-])cc1)c1ccccn1 | inactive
58 | Cc1ccc(NC(=O)N2CCC(O)(c3cccnc3)CC2)cc1 | inactive
59 | C[C@@H](NC(=O)[C@@H]1Cc2ccccc2CN1)C(=O)NC1CCCC1 | inactive
60 | CCOC(=O)CNc1nc2ccccc2n2c(C)nnc12 | inactive
61 | O=C(c1cn(-c2ccccc2)nc1-c1cc2ccccc2oc1=O)N1CCOCC1 | inactive
62 | Cc1onc(-c2c(F)cccc2Cl)c1C(=O)N(C)CC(=O)Nc1cccc(F)c1 | inactive
63 | O=C1C(c2ccccn2)=[N+]([O-])c2ccccc21 | inactive
64 | CC(=O)NC(c1ccccc1)c1nc(-c2ccccc2C)cs1 (stereo not given) | inactive
65 | O=C(CSc1n[nH]c(-c2cccnc2)n1)Nc1ccc(Cl)cc1 | inactive
66 | Cn1c2ccccc2c2cc(/C=C(\NC(=O)c3ccccc3)C(=O)NCC(=O)O)ccc21 | inactive
67 | Cc1ccc(N/C(N)=N/c2nc(C(F)(F)F)cc(C(F)(F)F)n2)cc1 | inactive
68 | COc1ccc(Br)cc1CNC(=O)c1cc(=O)[nH]c2ccc(S(=O)(=O)N3CCCC3)cc12 | inactive
69 | CCc1ccc(NC(=O)COC(=O)c2cccs2)cc1 | inactive
70 | CCCc1ccc(OCC(O)CN2CCN(C(=O)OCC)CC2)cc1 (stereo not given) | inactive
71 | COc1cc2c(cc1O)C(SC)=NC(C)(C)C2 | 29.1 µM (active)
72 | COc1cccc(CNCCSc2nnnn2C)c1OCc1ccccc1Cl | 20.6 µM (active)
73 | CC(Sc1nnc(C2CC2)n1C1CC1)C(=O)Nc1ccc(C(N)=O)cc1 (stereo not given) | inactive
74 | O=C(c1cccc(S(=O)(=O)N2CCCC2)c1)N(Cc1ccco1)C1CCS(=O)(=O)C1 (stereo not given) | inactive
75 | Fc1ccc2[nH]c3c(N4CCN(Cc5ccc6c(c5)OCO6)CC4)ncnc3c2c1 | 2.31 µM (active)
76 | COc1ccc(-c2csc3nc(-c4ccccc4F)oc(=O)c23)cc1OC | 16.4 µM (active)
77 | CCCCn1nc(C(=O)N2CCc3ccccc32)c2ccccc2c1=O | 16.4 µM (active)
78 | COc1ccc(CCNC(=O)COC(=O)C2CC2C)cc1 (stereo not given) | inactive
79 | CC(=O)Nc1ccc(S(=O)(=O)NC2(C(F)(F)F)C(=O)Nc3c2c(=O)[nH]c(=O)n3Cc2ccccc2)cc1 (stereo not given) | inactive
80 | C[C@@H]1CN([C@@H](C)CO)C(=O)CCCn2nncc2CO[C@H]1CN(C)C(=O)Nc1ccc(C(F)(F)F)cc1 | inactive
81 | CCOC(=O)c1oc2c(CN3CCN(C)CC3)c(O)ccc2c(=O)c1-c1ccc(Br)cc1 | inactive

Row | SMILES | Potency
82 | COC(=O)c1c(C)oc2ccc(N(C(=O)Oc3ccccc3)S(=O)(=O)c3ccccc3)cc12 | 11.6 µM (active)
83 | O=C(COC(=O)c1ccccc1O)NCc1ccco1 | inactive
84 | O=C(NCc1ccc(F)cc1)C(c1ccccc1)N(C(=O)c1csnn1)C1CC1 (stereo not given) | inactive
85 | OC(Cc1ccc2ccccc2n1)c1ccc(Cl)c(Cl)c1 (stereo not given) | inactive
86 | O=C1Nc2cc(Cl)c(Cl)cc2N(O)N1c1cc(Cl)cc(Cl)c1 | inactive
87 | Cn1cncc1COC(=O)c1ccc(Cl)cc1 | inactive
88 | CCN(CC)c1ccc(C2C(C(N)=O)=C(C)Nc3nc(SCc4ccccc4)nn32)cc1 (stereo not given) | inactive
89 | Cc1ccc(C(=O)N/N=C/c2sc(=O)n(Cc3cccc(C(=O)O)c3)c2Cl)cc1 | inactive
90 | Cc1oc(-c2ccccc2F)nc1CS(=O)(=O)CC(=O)NCCCN(C)C1CCCCC1 | inactive
91 | Clc1ccc(-c2csc(-c3ccncc3)n2)cc1 | inactive
92 | O=C(CCS(=O)(=O)Cc1ccccc1F)NCCCN1CCCCC1 | inactive
93 | COc1ccc(NC(=O)CCC(=O)Nc2nnc(C3CCCCC3)s2)cc1 | inactive
94 | CCOc1ccc2nc(NC(=O)c3cc([N+](=O)[O-])ccc3N3CCOCC3)sc2c1 | 18.4 µM (active)
95 | N#Cc1ccc(C(c2ccc(C#N)cc2)n2cncn2)cc1 | inactive
96 | O=C(NCc1ccccc1)C1=C[C@@H](C2CCCCC2)C[C@@H](OCc2ccc(CO)cc2)O1 | 16.4 µM (active)
97 | N/C(=N\OC(=O)CCC1CCCCC1)c1ccccn1 | inactive
98 | Cn1nc(C(F)(F)F)cc1-c1ccc(/C=C(\C#N)C(=O)c2cccc(C(F)(F)F)c2)s1 | inactive
99 | O=C(O)Cc1ccc(NCc2ccccc2Cl)cc1 | inactive
100 | Cc1ccc(N(NC(=O)C(C)(C)O)C(=O)c2ccccc2)cc1C | inactive
101 | CN(CC(=O)NCCc1ccc(S(N)(=O)=O)cc1)CC(=O)Nc1ccc(F)c(F)c1F | inactive
102 | COc1ccccc1CNC(=O)C1CCN(C(=O)[C@@H]2Cc3ccccc3CN2)CC1 | inactive
103 | COc1ccc2nc(N3CCN(C(=O)c4ccc([N+](=O)[O-])o4)CC3)sc2c1 | 20.6 µM (active)
104 | CCOC(=O)c1ccc(NC(=O)c2c(NCc3cccc(OC)c3)sc3c2CCC3)cc1 | 11.6 µM (active)
105 | COc1ccccc1C(=O)c1ccccc1C(=O)c1ccccc1 | 18.4 µM (active)
